# Changes are numbered by the printed parent chain.
# Legend:
# Assay in all cases: PBM; 200 nM protein, PBS
# Settings in all cases: dsDNA, one strand shown
# PAX4 [1] = molecular target: T1, PAX4 (Homo sapiens, UniProt O43316 9-242, R200K)
# T1 sequence: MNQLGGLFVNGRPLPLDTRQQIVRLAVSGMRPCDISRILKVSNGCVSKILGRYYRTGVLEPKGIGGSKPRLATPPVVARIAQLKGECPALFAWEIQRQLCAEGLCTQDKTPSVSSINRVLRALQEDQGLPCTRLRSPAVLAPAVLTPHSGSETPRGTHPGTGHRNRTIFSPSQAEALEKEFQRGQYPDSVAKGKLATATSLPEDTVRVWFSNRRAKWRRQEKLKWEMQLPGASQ
# PRRX1 [2] = molecular target: PRRX1 (Homo sapiens, UniProt P54821 80-166, F113S)
# PRRX1 (Homo sapiens, UniProt P54821 80-166, F113S), sequence (P54821 80-166 F113S): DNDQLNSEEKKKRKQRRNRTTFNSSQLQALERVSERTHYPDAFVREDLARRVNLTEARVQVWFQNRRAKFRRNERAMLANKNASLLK
# PAX4 [3] = molecular target: T2, PAX4 (Homo sapiens, UniProt O43316 9-242)
# T2 sequence: T1 sequence with K192R
# PAX4 [4] = molecular target: T3, PAX4 (Homo sapiens, UniProt O43316 9-242, R200Q)
# T3 sequence: T1 sequence with K192Q
# SHOX = SHOX (Homo sapiens, UniProt O15266 103-189, R173C)
# SHOX, sequence (O15266 103-189 R173C): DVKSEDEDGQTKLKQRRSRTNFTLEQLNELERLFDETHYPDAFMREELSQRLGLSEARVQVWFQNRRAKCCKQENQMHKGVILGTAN
# PAX4 [5] = molecular target: T4, PAX4 (Homo sapiens, UniProt O43316 9-242, F177V)
# T4 sequence: T1 sequence with F169V, K192R
# PAX4 [6] = molecular target: T5, PAX4 (Homo sapiens, UniProt O43316 9-242, F177Y)
# T5 sequence: T1 sequence with F169Y, K192R
# HESX1 [7] = molecular target: HESX1 (Homo sapiens, UniProt Q9UBX0 95-180, R109Q)
# HESX1 (Homo sapiens, UniProt Q9UBX0 95-180, R109Q), sequence (Q9UBX0 95-180 R109Q): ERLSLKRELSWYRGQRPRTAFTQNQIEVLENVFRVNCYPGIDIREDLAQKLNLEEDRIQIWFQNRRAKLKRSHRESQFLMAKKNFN
# ALX3 [8] = molecular target: ALX3 (Homo sapiens, UniProt O95076 139-225, L168V)
# ALX3 (Homo sapiens, UniProt O95076 139-225, L168V), sequence (O95076 139-225 L168V): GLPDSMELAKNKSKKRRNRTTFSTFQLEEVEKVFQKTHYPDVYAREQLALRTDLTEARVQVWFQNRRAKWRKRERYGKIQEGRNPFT
# HESX1 [9] = molecular target: HESX1 (Homo sapiens, UniProt Q9UBX0 95-180, F115L)
# HESX1 (Homo sapiens, UniProt Q9UBX0 95-180, F115L), sequence (Q9UBX0 95-180 F115L): as the sequence (Q9UBX0 95-180 R109Q) above, with Q15R, F21L counted along it
# PAX4 [10] = molecular target: T6, PAX4 (Homo sapiens, UniProt O43316 9-242, R227W)
# T6 sequence: T1 sequence with K192R, R219W
# ALX4 [11] = molecular target: ALX4 (Homo sapiens, UniProt Q9H161 200-286)
# ALX4 (Homo sapiens, UniProt Q9H161 200-286), sequence (Q9H161 200-286): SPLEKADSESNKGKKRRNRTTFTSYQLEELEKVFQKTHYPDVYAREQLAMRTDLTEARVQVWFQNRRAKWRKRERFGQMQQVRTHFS
# ALX4 [12] = molecular target: ALX4 (Homo sapiens, UniProt Q9H161 200-286, Q225E)
# ALX4 (Homo sapiens, UniProt Q9H161 200-286, Q225E), sequence (Q9H161 200-286 Q225E): as the sequence (Q9H161 200-286) above, with Q26E counted along it
# PROP1 [13] = molecular target: PROP1 (Homo sapiens, UniProt O75360 56-141)
# PROP1 (Homo sapiens, UniProt O75360 56-141), sequence (O75360 56-141): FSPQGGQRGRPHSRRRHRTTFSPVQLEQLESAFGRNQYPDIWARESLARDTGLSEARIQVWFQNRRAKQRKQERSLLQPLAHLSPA
# PROP1 [14] = molecular target: PROP1 (Homo sapiens, UniProt O75360 56-141, R99H)
# PROP1 (Homo sapiens, UniProt O75360 56-141, R99H), sequence (O75360 56-141 R99H): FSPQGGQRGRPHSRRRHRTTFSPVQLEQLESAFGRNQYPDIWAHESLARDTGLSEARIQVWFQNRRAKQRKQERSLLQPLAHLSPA
# PROP1 [15] = molecular target: PROP1 (Homo sapiens, UniProt O75360 56-141, F88S)
# PROP1 (Homo sapiens, UniProt O75360 56-141, F88S), sequence (O75360 56-141 F88S): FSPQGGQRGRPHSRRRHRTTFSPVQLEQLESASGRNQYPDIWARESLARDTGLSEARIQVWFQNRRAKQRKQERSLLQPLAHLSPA
# PRRX1 [16] = molecular target: PRRX1 (Homo sapiens, UniProt P54821 80-166)
# PRRX1 (Homo sapiens, UniProt P54821 80-166), sequence (P54821 80-166): as the sequence (P54821 80-166 F113S) above, with S34F counted along it
# ALX1 [17] = molecular target: ALX1 (Homo sapiens, UniProt Q15699 118-204, L144V)
# ALX1 (Homo sapiens, UniProt Q15699 118-204, L144V), sequence (Q15699 118-204 L144V): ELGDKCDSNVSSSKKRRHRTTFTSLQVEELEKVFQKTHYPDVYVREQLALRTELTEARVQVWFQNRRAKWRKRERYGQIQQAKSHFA
# PITX2 = PITX2 (Homo sapiens, UniProt Q99697 72-157)
# ALX1 [18] = molecular target: ALX1 (Homo sapiens, UniProt Q15699 118-204, L144R)
# ALX1 (Homo sapiens, UniProt Q15699 118-204, L144R), sequence (Q15699 118-204 L144R): as the sequence (Q15699 118-204 L144V) above, with V27R counted along it
# ALX1 [19] = molecular target: ALX1 (Homo sapiens, UniProt Q15699 118-204)
# ALX1 (Homo sapiens, UniProt Q15699 118-204), sequence (Q15699 118-204): as the sequence (Q15699 118-204 L144V) above, with V27L counted along it
# HOXA2 [20] = molecular target: HOXA2 (Homo sapiens, UniProt O43364 129-215, R185T)
# HOXA2 (Homo sapiens, UniProt O43364 129-215, R185T), sequence (O43364 129-215 R185T): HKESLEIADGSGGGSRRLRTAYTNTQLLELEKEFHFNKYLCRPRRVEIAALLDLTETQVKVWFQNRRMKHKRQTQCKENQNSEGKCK
# ALX3 [21] = molecular target: ALX3 (Homo sapiens, UniProt O95076 139-225, N203Q)
# ALX3 (Homo sapiens, UniProt O95076 139-225, N203Q), sequence (O95076 139-225 N203Q): as the sequence (O95076 139-225 L168V) above, with V30L, N65Q counted along it
# HOXA2 [22] = molecular target: HOXA2 (Homo sapiens, UniProt O43364 129-215, R185K)
# HOXA2 (Homo sapiens, UniProt O43364 129-215, R185K), sequence (O43364 129-215 R185K): as the sequence (O43364 129-215 R185T) above, with T57K counted along it
# ALX3 [23] = molecular target: ALX3 (Homo sapiens, UniProt O95076 139-225)
# ALX3 (Homo sapiens, UniProt O95076 139-225), sequence (O95076 139-225): as the sequence (O95076 139-225 L168V) above, with V30L counted along it
# ALX3 [24] = molecular target: ALX3 (Homo sapiens, UniProt O95076 139-225, L168Q)
# ALX3 (Homo sapiens, UniProt O95076 139-225, L168Q), sequence (O95076 139-225 L168Q): as the sequence (O95076 139-225 L168V) above, with V30Q counted along it
# HOXA2 [25] = molecular target: HOXA2 (Homo sapiens, UniProt O43364 129-215, Y150S)
# HOXA2 (Homo sapiens, UniProt O43364 129-215, Y150S), sequence (O43364 129-215 Y150S): as the sequence (O43364 129-215 R185T) above, with Y22S, T57R counted along it
# ALX3 [26] = molecular target: ALX3 (Homo sapiens, UniProt O95076 139-225, N203S)
# ALX3 (Homo sapiens, UniProt O95076 139-225, N203S), sequence (O95076 139-225 N203S): as the sequence (O95076 139-225 L168V) above, with V30L, N65S counted along it
# HOXA2 [27] = molecular target: HOXA2 (Homo sapiens, UniProt O43364 129-215)
# HOXA2 (Homo sapiens, UniProt O43364 129-215), sequence (O43364 129-215): as the sequence (O43364 129-215 R185T) above, with T57R counted along it
# MSX2 [28] = molecular target: MSX2 (Homo sapiens, UniProt P35548 130-214, R199I)
# MSX2 (Homo sapiens, UniProt P35548 130-214, R199I), sequence (P35548 130-214 R199I): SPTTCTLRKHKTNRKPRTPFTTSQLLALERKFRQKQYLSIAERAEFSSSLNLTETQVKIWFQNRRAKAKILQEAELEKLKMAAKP
# MSX2 [29] = molecular target: MSX2 (Homo sapiens, UniProt P35548 130-214)
# MSX2 (Homo sapiens, UniProt P35548 130-214), sequence (P35548 130-214): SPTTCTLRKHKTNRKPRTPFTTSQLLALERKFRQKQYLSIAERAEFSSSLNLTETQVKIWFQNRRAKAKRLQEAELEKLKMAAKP
# MSX2 [30] = molecular target: MSX2 (Homo sapiens, UniProt P35548 130-214, F161Y)
# MSX2 (Homo sapiens, UniProt P35548 130-214, F161Y), sequence (P35548 130-214 F161Y): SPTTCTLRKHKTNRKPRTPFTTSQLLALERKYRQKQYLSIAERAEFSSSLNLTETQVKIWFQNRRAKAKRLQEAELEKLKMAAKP
# HOXA4 = HOXA4 (Homo sapiens, UniProt Q00056 201-287, R217L)
# HOXA4, sequence (Q00056 201-287 R217L): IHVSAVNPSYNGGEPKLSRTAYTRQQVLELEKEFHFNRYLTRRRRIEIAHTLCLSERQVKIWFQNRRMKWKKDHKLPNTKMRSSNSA
sequence,measurement,setting,value
AATTAGAA,binding signal,PAX4 [1],"11.6 upbm affinity estimate (log intensity, higher = more binding, comparable within an allelic series)"
same,binding signal,PRRX1 [2],"11.1 upbm affinity estimate (log intensity, higher = more binding, comparable within an allelic series)"
same,binding signal,PAX4 [3],"12.1 upbm affinity estimate (log intensity, higher = more binding, comparable within an allelic series)"
same,binding signal,PAX4 [4],"11.9 upbm affinity estimate (log intensity, higher = more binding, comparable within an allelic series)"
same,binding signal,SHOX,"9.39 upbm affinity estimate (log intensity, higher = more binding, comparable within an allelic series)"
same,binding signal,PAX4 [5],"10.5 upbm affinity estimate (log intensity, higher = more binding, comparable within an allelic series)"
same,binding signal,PAX4 [6],"10.9 upbm affinity estimate (log intensity, higher = more binding, comparable within an allelic series)"
same,binding signal,HESX1 [7],"8.83 upbm affinity estimate (log intensity, higher = more binding, comparable within an allelic series)"
same,binding signal,ALX3 [8],"9.7 upbm affinity estimate (log intensity, higher = more binding, comparable within an allelic series)"
same,binding signal,HESX1 [9],"7.75 upbm affinity estimate (log intensity, higher = more binding, comparable within an allelic series)"
same,binding signal,PAX4 [10],"10.9 upbm affinity estimate (log intensity, higher = more binding, comparable within an allelic series)"
TGCCAGCA,binding signal,ALX4 [11],"8.19 upbm affinity estimate (log intensity, higher = more binding, comparable within an allelic series)"
same,binding signal,ALX4 [12],"8.28 upbm affinity estimate (log intensity, higher = more binding, comparable within an allelic series)"
same,binding signal,PROP1 [13],"6.8 upbm affinity estimate (log intensity, higher = more binding, comparable within an allelic series)"
same,binding signal,PROP1 [14],"6.79 upbm affinity estimate (log intensity, higher = more binding, comparable within an allelic series)"
same,binding signal,PROP1 [15],"6.93 upbm affinity estimate (log intensity, higher = more binding, comparable within an allelic series)"
ATAATTTG,binding signal,PAX4 [1],"11.6 upbm affinity estimate (log intensity, higher = more binding, comparable within an allelic series)"
same,binding signal,PRRX1 [2],"10.9 upbm affinity estimate (log intensity, higher = more binding, comparable within an allelic series)"
same,binding signal,PAX4 [3],"12.1 upbm affinity estimate (log intensity, higher = more binding, comparable within an allelic series)"
same,binding signal,PAX4 [4],"12 upbm affinity estimate (log intensity, higher = more binding, comparable within an allelic series)"
same,binding signal,PAX4 [5],"10.5 upbm affinity estimate (log intensity, higher = more binding, comparable within an allelic series)"
same,binding signal,PAX4 [6],"10.9 upbm affinity estimate (log intensity, higher = more binding, comparable within an allelic series)"
same,binding signal,PAX4 [10],"11 upbm affinity estimate (log intensity, higher = more binding, comparable within an allelic series)"
same,binding signal,PRRX1 [16],"13.2 upbm affinity estimate (log intensity, higher = more binding, comparable within an allelic series)"
GACCGTCC,binding signal,ALX4 [11],"8.08 upbm affinity estimate (log intensity, higher = more binding, comparable within an allelic series)"
same,binding signal,ALX4 [12],"8.15 upbm affinity estimate (log intensity, higher = more binding, comparable within an allelic series)"
same,binding signal,ALX1 [17],"6.23 upbm affinity estimate (log intensity, higher = more binding, comparable within an allelic series)"
same,binding signal,PITX2,"8.03 upbm affinity estimate (log intensity, higher = more binding, comparable within an allelic series)"
same,binding signal,ALX1 [18],"6.38 upbm affinity estimate (log intensity, higher = more binding, comparable within an allelic series)"
same,binding signal,ALX1 [19],"6.51 upbm affinity estimate (log intensity, higher = more binding, comparable within an allelic series)"
GAGGCACC,binding signal,ALX4 [11],"8.21 upbm affinity estimate (log intensity, higher = more binding, comparable within an allelic series)"
same,binding signal,ALX4 [12],"8.22 upbm affinity estimate (log intensity, higher = more binding, comparable within an allelic series)"
same,binding signal,HOXA2 [20],"7.41 upbm affinity estimate (log intensity, higher = more binding, comparable within an allelic series)"
same,binding signal,ALX3 [21],"7.66 upbm affinity estimate (log intensity, higher = more binding, comparable within an allelic series)"
same,binding signal,PITX2,"7.88 upbm affinity estimate (log intensity, higher = more binding, comparable within an allelic series)"
same,binding signal,HOXA2 [22],"10.5 upbm affinity estimate (log intensity, higher = more binding, comparable within an allelic series)"
same,binding signal,ALX3 [23],"7.72 upbm affinity estimate (log intensity, higher = more binding, comparable within an allelic series)"
same,binding signal,ALX3 [24],"7.51 upbm affinity estimate (log intensity, higher = more binding, comparable within an allelic series)"
same,binding signal,ALX3 [8],"7.67 upbm affinity estimate (log intensity, higher = more binding, comparable within an allelic series)"
same,binding signal,HOXA2 [25],"10.4 upbm affinity estimate (log intensity, higher = more binding, comparable within an allelic series)"
same,binding signal,ALX3 [26],"7.65 upbm affinity estimate (log intensity, higher = more binding, comparable within an allelic series)"
same,binding signal,HOXA2 [27],"7.42 upbm affinity estimate (log intensity, higher = more binding, comparable within an allelic series)"
GAGGACTC,binding signal,ALX4 [11],"8.06 upbm affinity estimate (log intensity, higher = more binding, comparable within an allelic series)"
same,binding signal,ALX4 [12],"8.19 upbm affinity estimate (log intensity, higher = more binding, comparable within an allelic series)"
same,binding signal,ALX1 [17],"6.41 upbm affinity estimate (log intensity, higher = more binding, comparable within an allelic series)"
same,binding signal,PITX2,"7.89 upbm affinity estimate (log intensity, higher = more binding, comparable within an allelic series)"
same,binding signal,ALX1 [18],"6.53 upbm affinity estimate (log intensity, higher = more binding, comparable within an allelic series)"
same,binding signal,ALX1 [19],"6.39 upbm affinity estimate (log intensity, higher = more binding, comparable within an allelic series)"
AATGGATA,binding signal,ALX4 [11],"10.2 upbm affinity estimate (log intensity, higher = more binding, comparable within an allelic series)"
same,binding signal,ALX4 [12],"9.39 upbm affinity estimate (log intensity, higher = more binding, comparable within an allelic series)"
GAATACAA,binding signal,ALX4 [11],"9.67 upbm affinity estimate (log intensity, higher = more binding, comparable within an allelic series)"
same,binding signal,ALX4 [12],"9.34 upbm affinity estimate (log intensity, higher = more binding, comparable within an allelic series)"
CAGCGTAA,binding signal,PAX4 [1],"10.6 upbm affinity estimate (log intensity, higher = more binding, comparable within an allelic series)"
same,binding signal,PAX4 [3],"10.8 upbm affinity estimate (log intensity, higher = more binding, comparable within an allelic series)"
CCGCAGAC,binding signal,ALX4 [11],"8.08 upbm affinity estimate (log intensity, higher = more binding, comparable within an allelic series)"
same,binding signal,ALX4 [12],"8.21 upbm affinity estimate (log intensity, higher = more binding, comparable within an allelic series)"
same,binding signal,HOXA2 [20],"7.17 upbm affinity estimate (log intensity, higher = more binding, comparable within an allelic series)"
same,binding signal,HOXA2 [22],"10.2 upbm affinity estimate (log intensity, higher = more binding, comparable within an allelic series)"
same,binding signal,HOXA2 [25],"10.5 upbm affinity estimate (log intensity, higher = more binding, comparable within an allelic series)"
same,binding signal,HOXA2 [27],"6.96 upbm affinity estimate (log intensity, higher = more binding, comparable within an allelic series)"
GCTGCAGC,binding signal,PAX4 [1],"9.33 upbm affinity estimate (log intensity, higher = more binding, comparable within an allelic series)"
same,binding signal,PRRX1 [2],"9.31 upbm affinity estimate (log intensity, higher = more binding, comparable within an allelic series)"
same,binding signal,PAX4 [3],"9.16 upbm affinity estimate (log intensity, higher = more binding, comparable within an allelic series)"
same,binding signal,HOXA2 [20],"7.32 upbm affinity estimate (log intensity, higher = more binding, comparable within an allelic series)"
same,binding signal,MSX2 [28],"9.55 upbm affinity estimate (log intensity, higher = more binding, comparable within an allelic series)"
same,binding signal,PAX4 [4],"9.38 upbm affinity estimate (log intensity, higher = more binding, comparable within an allelic series)"
same,binding signal,HOXA2 [22],"10.3 upbm affinity estimate (log intensity, higher = more binding, comparable within an allelic series)"
same,binding signal,PAX4 [5],"9.33 upbm affinity estimate (log intensity, higher = more binding, comparable within an allelic series)"
same,binding signal,MSX2 [29],"9.49 upbm affinity estimate (log intensity, higher = more binding, comparable within an allelic series)"
same,binding signal,PAX4 [6],"9.42 upbm affinity estimate (log intensity, higher = more binding, comparable within an allelic series)"
same,binding signal,MSX2 [30],"9.48 upbm affinity estimate (log intensity, higher = more binding, comparable within an allelic series)"
same,binding signal,PAX4 [10],"9.46 upbm affinity estimate (log intensity, higher = more binding, comparable within an allelic series)"
same,binding signal,HOXA2 [25],"10.6 upbm affinity estimate (log intensity, higher = more binding, comparable within an allelic series)"
same,binding signal,PRRX1 [16],"9.11 upbm affinity estimate (log intensity, higher = more binding, comparable within an allelic series)"
same,binding signal,HOXA2 [27],"6.95 upbm affinity estimate (log intensity, higher = more binding, comparable within an allelic series)"
TCCGATAA,binding signal,ALX4 [11],"10.1 upbm affinity estimate (log intensity, higher = more binding, comparable within an allelic series)"
same,binding signal,ALX4 [12],"9.41 upbm affinity estimate (log intensity, higher = more binding, comparable within an allelic series)"
AAGTAATT,binding signal,ALX4 [11],"13 upbm affinity estimate (log intensity, higher = more binding, comparable within an allelic series)"
same,binding signal,ALX4 [12],"12 upbm affinity estimate (log intensity, higher = more binding, comparable within an allelic series)"
same,binding signal,HOXA4,"12 upbm affinity estimate (log intensity, higher = more binding, comparable within an allelic series)"
same,binding signal,ALX3 [26],"8.65 upbm affinity estimate (log intensity, higher = more binding, comparable within an allelic series)"

# Reference: article PMC11006913
